Data from PubChem BioAssay (NCI).
About 83,000 compounds went through this panel and 20% of them were active in at least one assay; those are over-represented in the sample as a whole.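 The endpoint reported here, percent growth, reads 100 for growth as untreated, 0 for no net growth and -100 for all cells dead.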 A number with no mark means an inactive call. Active and inactive are the calls of the source. Rule for the calls: active = growth percent below 10; inactive = the rest.

Experiments:
Assay in all cases: NCI-60 one-dose screen, 48 h (100 = growth as untreated, 0 = no growth, -100 = all killed)
Settings in all cases: 10 µM unless noted
[1] = system: HCT-15 colon
[2] = system: HT29 colon
[3] = system: SNB-75 CNS
[4] = system: SNB-19 CNS
[5] = system: U251 CNS
[6] = system: PC-3 prostate
[7] = system: SK-MEL-5 melanoma
[8] = system: UACC-62 melanoma
[9] = system: LOX IMVI melanoma
[10] = system: SK-MEL-28 melanoma

Structure (SMILES) | growth [1] | growth [2] | growth [3] | growth [4] | growth [5] | growth [6] | growth [7] | growth [8] | growth [9] | growth [10]
Cc1ccc(-[n+]2c3cc(N)c(C)cc3nc3cc(C)c(Nc4ccccc4)cc32)cc1 | -69.8% (active) | -73.9% (active) | -68.5% (active) | -82.3% (active) | -75.1% (active) | -29.1% (active) | -100% (active) | -73.5% (active) | -100% (active) | -69.6% (active)
C=CC(=O)Nc1cc2c(Nc3ccc(F)c(Cl)c3)ncnc2cc1OCCCN1CCOCC1 | -32% (active) | -74.9% (active) | -15.9% (active) | 17.4% | 21.2% | 17.5% | 48.7% | -49.7% (active) | -87% (active) | -19% (active)
CNC(=O)c1cc(Oc2ccc3nc(NC(=O)Nc4ccc(Cl)c(C(F)(F)F)c4)sc3c2)ccn1 | 23.5% | 3.52% (active) | -58.8% (active) | 33.5% | -9.69% (active) | 12.4% | 25.7% | 8.48% (active) | 1.46% (active) | 34.7%
CN1CCN(c2ccc(C(=O)Nc3n[nH]c4ccc(Cc5cc(F)cc(F)c5)cc34)c(NC3CCOCC3)c2)CC1 | -65.7% (active) | -56.8% (active) | -93.2% (active) | -50.3% (active) | -83.7% (active) | -12.3% (active) | -96.5% (active) | -78.4% (active) | -89.7% (active) | -87% (active)
CC1=CC2c3oc(-c4ccccc4)c(C(=O)c4ccccc4)c3CNC2C=C1 (stereo not given) | 97.2% | 84.2% | 79.7% | 91.6% | 80.7% | 94% | 103% | 87.9% | 86.2% | 111%
CN1CCN(Cc2ccc(NC(=O)c3[nH]ncc3Nc3ncnc4sc5c(c34)CCCC5)cc2)CC1 | -69.3% (active) | -36.9% (active) | -94.2% (active) | -88.8% (active) | -84.2% (active) | -77.8% (active) | -99.9% (active) | 4.67% (active) | -91.7% (active) | -78.9% (active)
C[C@@H](Oc1cc(C(=O)Nc2ccc(C(=O)N3CCN(C)CC3)cc2)nnc1N)c1c(Cl)ccc(F)c1Cl | 46.9% | 9.76% (active) | 71.2% | 75.7% | 52.1% | 52.4% | 36.8% | 62% | 33.2% | 70.9%
C=CC(=O)N1CCC[C@H](n2c(=O)n(-c3ccc(Oc4ccccc4)cc3)c3c(N)ncnc32)C1 | 98.3% | 68.9% | 113% | 79.1% | 89.2% | 87.9% | 94.1% | 81.2% | 72.4% | 113%
ClCc1ccc(-c2ccc(Cn3cnc4nc(Cl)nc(Cl)c43)cc2)cc1 | -5.13% (active) | -8.13% (active) | -2.49% (active) | 6.84% (active) | -69.9% (active) | -9.15% (active) | -85.1% (active) | -20.5% (active) | -82.6% (active) | 1.02% (active)
COc1cc(NC2CCC(=O)N2c2ccc(Cl)cc2Cl)cc(OC)c1OC (stereo not given) | 108% | 107% | 86.5% | 101% | 97.7% | 95.9% | 103% | 104% | 96.6% | 104%
CNC(=O)c1c(C)oc2cc(Oc3ncnc4cc(OC)c(OC)cc34)ccc12 | 109% | 98.4% | 58.2% | 97.5% | 58.9% | 84.9% | 121% | 104% | 96.5% | 119%
Cc1cc2c(F)c(Oc3ncnn4cc(OC[C@@H](C)OC(=O)[C@H](C)N)c(C)c34)ccc2[nH]1 | 38.6% | 6.32% (active) | 55.6% | 51.8% | 44.8% | 54.5% | 42.6% | 2.73% (active) | 26.5% | 10.5%
O=C(c1ccc(F)c(F)c1Nc1ccc(I)cc1F)N1CC(O)([C@@H]2CCCCN2)C1 | 25.6% | -18.5% (active) | 21.7% | 36.4% | 15.3% | 38.6% | -92.9% (active) | -5.75% (active) | -84.1% (active) | -1.76% (active)
COC(=O)CC[C@@H](C)[C@H]1CC[C@H]2C3CC[C@@H]4C[C@@H]5CC[C@]4(C)[C@@]3(O5)[C@H](Br)[C@@H](Br)[C@]12C (stereo not given in full) | 97.3% | 81.6% | 84.3% | 106% | 88.6% | 77.9% | 99.3% | 86.3% | 97.1% | 105%
CC(C)(C)c1nc(-c2cccc(NS(=O)(=O)c3c(F)cccc3F)c2F)c(-c2ccnc(N)n2)s1 | 90.8% | 8.76% (active) | 107% | 111% | 113% | 100% | 61.1% | 30.9% | 24.5% | 37.1%
Cn1ccnc1C(=O)/C=C/c1ccc(CC(=O)Nc2ccc(C(F)(F)F)cc2)cc1 | -18.7% (active) | -2.78% (active) | 0.358% (active) | 4.97% (active) | -20% (active) | 13.8% | 56.9% | 27.9% | -49.4% (active) | 77.8%
COc1cc2c3c(c1)nc(C)n3CCC2 | 98.2% | 97.2% | 83.4% | 101% | 91.9% | 90.1% | 97.4% | 100% | 92.7% | 106%
COc1cc(Nc2ncc(F)c(Nc3ccc4c(n3)NC(=O)C(C)(C)O4)n2)cc(OC)c1OC | 53.3% | 12.3% | -7.82% (active) | 64.6% | 48.5% | 51.9% | 71.8% | 58% | 9.51% (active) | 67.1%
COC(=O)Nc1nc2ccc(C(=O)c3ccc(N(C)C4COC4)cc3)cc2[nH]1 | 12.4% | 0.909% (active) | 16.4% | 26.9% | 17.2% | 24.2% | 3.76% (active) | 34.3% | 20.4% | 56.9%
CNC(=O)c1nn(C)c2c1C(C)(C)Cc1cnc(Nc3ccc(N4CCN(C)CC4)cc3)nc1-2 | 3.12% (active) | -16.2% (active) | -20.6% (active) | 12.3% | 8.54% (active) | 7.92% (active) | 7.31% (active) | -9.49% (active) | 5.27% (active) | 16.2%
COc1cc(NCCCN)c2ncccc2c1 | 100% | 75.6% | 87.5% | 87.5% | 83.2% | 82.2% | 81.5% | 86.8% | 61.8% | 83.4%
CNC(=O)c1cc(Oc2ccc(NC(=O)Nc3cc(C(C)(C)C)nn3-c3ccc4ncccc4c3)c(F)c2)ccn1 | -12.9% (active) | -45.3% (active) | -94% (active) | 1.45% (active) | -21.7% (active) | -23.6% (active) | -83.5% (active) | -52% (active) | -72.9% (active) | -45.5% (active)
N#CCNC(=O)c1ccc(-c2ccnc(Nc3ccc(N4CCOCC4)cc3)n2)cc1 | 20.7% | 24.2% | -4.36% (active) | 50.8% | 19.3% | 30.8% | 25.1% | 34% | 4.92% (active) | 36.7%
C[C@@H](N)c1ccc(C(=O)Nc2ccnc3[nH]ccc23)cc1 | 68.3% | 32% | 6.4% (active) | 60.7% | 46.7% | 44.9% | 67.8% | 82.1% | 45.5% | 63%
CC[C@H](Nc1ncnc2nc[nH]c12)c1nc2cccc(F)c2c(=O)n1-c1ccccc1 | 88.9% | 50.4% | 25.8% | 71.5% | 77% | 50.9% | 80.2% | 39.1% | 74.6% | 69.3%
Nc1nc(N)c2nc(-c3cccc(O)c3)c(-c3cccc(O)c3)nc2n1 | 92% | 68% | 39.9% | 70.8% | 71.6% | 76.6% | 89.1% | 83% | 89.6% | 85.2%
